Assay results from PubChem BioAssay (NCATS).
Inconclusive results are not listed. Where a call stands in place of a potency, no number is given. Calls of active or inactive are those of the source. Calls come from the whole dose curve; as a rule, active = well fitted curve in the direction sought with a large enough effect; inconclusive = small, poorly fitted or top-dose-only effect, or another doubt; inactive = no such curve, though single readings can be large; an effect the other way counts as inactive or inconclusive.

Test system: not listed separately
Test: Primary qHTS for inhibitors of nuclear receptor binding SET domain protein 2 (NSD2) in an RCH-ACV wild type WT cells (2C) (AID 1645877); note: nearly all actives have a fitted effect of over 70% in size
Details: RCH-ACV (leukaemia line) NSD2 WT (2C) viability, CellTiter-Glo, 72 h; series mostly up to 44.9 µM
Potency is the fitted concentration of half-maximal effect.

| SMILES | Potency |
| --- | --- |
| COC(=O)[C@]12CCC(C)(C)C[C@@H]1[C@@H]1C(=O)C=C3[C@]4(C)C=C(C#N)C(=O)C(C)(C)[C@@H]4CC[C@@]3(C)[C@]1(C)CC2 | 0.326 µM (active) |
| c1cc2c(cc1C1OC[C@@H]3C(c4ccc5c(c4)OCO5)OC[C@H]13)OCO2 (stereo partly drawn) | inactive |
| COC[C@@H]1OC(=O)c2coc3c2[C@]1(C)C1=C(C3=O)[C@H]2CC[C@H](O)[C@@]2(C)C[C@@H]1OC(C)=O | 0.651 µM (active) |

Biological target: Rap guanine nucleotide exchange factor 3 (Homo sapiens) (UniProt O95398)
Sequence (O95398 whole entry, looked up): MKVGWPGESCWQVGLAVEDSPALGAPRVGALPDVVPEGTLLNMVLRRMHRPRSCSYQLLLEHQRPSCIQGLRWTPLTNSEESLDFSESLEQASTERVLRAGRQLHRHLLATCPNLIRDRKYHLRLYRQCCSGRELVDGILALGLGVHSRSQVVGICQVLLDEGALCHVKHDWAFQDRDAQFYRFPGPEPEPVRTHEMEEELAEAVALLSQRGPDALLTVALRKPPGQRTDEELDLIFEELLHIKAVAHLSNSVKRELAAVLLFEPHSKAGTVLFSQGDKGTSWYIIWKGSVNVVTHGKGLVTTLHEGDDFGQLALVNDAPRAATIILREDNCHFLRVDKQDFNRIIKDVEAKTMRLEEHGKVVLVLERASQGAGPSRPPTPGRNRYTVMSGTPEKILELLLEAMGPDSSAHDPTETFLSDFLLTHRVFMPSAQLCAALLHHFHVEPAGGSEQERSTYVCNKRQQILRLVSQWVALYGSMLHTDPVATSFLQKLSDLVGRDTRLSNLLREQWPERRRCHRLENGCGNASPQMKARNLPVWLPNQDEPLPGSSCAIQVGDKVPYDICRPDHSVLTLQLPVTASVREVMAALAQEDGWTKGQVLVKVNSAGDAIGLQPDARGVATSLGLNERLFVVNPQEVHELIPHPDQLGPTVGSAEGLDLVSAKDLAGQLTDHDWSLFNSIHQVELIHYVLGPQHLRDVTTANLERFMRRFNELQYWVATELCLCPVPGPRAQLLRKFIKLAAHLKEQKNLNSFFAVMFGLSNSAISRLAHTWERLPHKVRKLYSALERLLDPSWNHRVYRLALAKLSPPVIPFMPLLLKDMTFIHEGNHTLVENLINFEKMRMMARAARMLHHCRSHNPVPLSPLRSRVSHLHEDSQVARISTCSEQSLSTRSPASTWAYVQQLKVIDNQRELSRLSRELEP
Test: Confirmatory qHTS for antagonist of cAMP-regulated guanine nucleotide exchange factor 3 (EPAC1) (AID 1645880); note: nearly all actives have a fitted effect of over 55% in size
Details: EPAC1 Rap1B-BODIPY-GDP exchange, fluorescence; series mostly up to 115 µM
Procedure, shortened: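 Released BODIPY-GDP fluoresces less than Rap1-bound BODIPY-GDP; the signal is followed at 480/540 nm at 5-min intervals over 30 min, after 5 min at room temperature. Reactions contain 100 nM EPAC1, 250 nM RAP1B-BODIPY-GDP and 50 uM GDP; results are normalized to ATA and DMSO.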

| SMILES | Potency |
| --- | --- |
| O=C1NC(=O)N(c2cccc(Cl)c2)C(=O)/C1=C\c1ccc(Sc2nc3ccccc3[nH]2)o1 | 28.2 µM (active) |
| CCOC(=O)[C@]12Cc3ccc(C)cc3[C@H]1N(C1CCCCC1)C(=O)c1cc(OC)ccc12 | inactive |
| O=C1Nc2ccccc2/C1=C/c1nc2ccccc2c(=O)n1-c1ccc(O)cc1 | 35.5 µM (active) |
| CCOC(=O)[C@]12Cc3ccsc3[C@H]1N(Cc1ccccc1)C(=O)c1ccccc12 | inactive |
| CCOC(=O)[C@]12Cc3cc(N(C)C)ccc3[C@H]1N(Cc1ccccc1)C(=O)c1ccccc12 | inactive |
| CCCNC(=O)N1[C@H]2CC[C@@H]1C(C(=O)OC)=C(c1ccc(F)cc1OCc1ccccc1)C2 | inactive |
| COc1ccc(C(=O)C2CN(C)CC2c2ccc(Cl)cc2)cc1 (stereo not drawn) | inactive |
| COc1ccc(N2C(=O)NC(=O)/C(=C/c3ccc([N+](=O)[O-])s3)C2=O)cc1 | 33.8 µM (active) |
| COc1ccc(C(SCC(NC(=O)OCc2ccccc2)C(=O)O)c2ccc(OC)cc2)cc1 (stereo not drawn) | inactive |
| CCOC(=O)[C@]12Cc3cc(Cl)ccc3[C@H]1N(C1CCCCC1)C(=O)c1ccccc12 | inactive |
| CCOC(=O)[C@]12Cc3cc(C)ccc3[C@H]1N(Cc1ccccc1)C(=O)c1ccccc12 | inactive |
| O=c1[nH]c(O)c(C=Nc2ccccc2Sc2ccccc2)c(=O)[nH]1 | inactive |
| CCOC(=O)c1cc(CC)sc1/N=C/c1c(O)[nH]c(=S)[nH]c1=O | inactive |
| CCCCn1c(NS(=O)(=O)c2ccc(C)cc2)c(C(=O)OCC)c2nc3ccccc3nc21 | 75.7 µM (active) |
| CCCCNC(=O)c1c(N)n(CCCOC)c2nc3ccccc3nc12 | 84.9 µM (active) |
| CC[C@@H]1c2ccccc2[C@@H]2CC[C@H]1N2c1ccccc1 | inactive |
| Cc1cc(/C=C2\C(=O)NC(=O)N(c3ccc(Cl)cc3)C2=O)c(C)n1-c1sc2c(c1C#N)CCCC2 | 11.2 µM (active) |
| CC1=C(O)C(=O)C=C2C1=CC=C1C2(C)CCC2(C)C3CC(C)(C(=O)O)CCC3(C)CCC12C (stereo not drawn) | 33.8 µM (active) |
| CCc1nc2ccccc2c(=O)n1-c1ccccc1OC | inactive |
| CCOC(=O)[C@]12Cc3cc(C)ccc3[C@H]1N(C1CCCCC1)C(=O)c1ccccc12 | inactive |
| COc1ccc(-n2c(O)c(/C=C3\C=Nc4ccc(Br)cc43)c(=O)[nH]c2=O)c(OC)c1 | 37.9 µM (active) |
| Nc1c(C(=O)Nc2ccc(Br)cc2F)sc2nc3c(cc12)N1CCC3CC1 | inactive |
| Cc1ccc(N2C(=O)NC(=O)/C(=C\C=C\c3ccco3)C2=O)cc1C | 33.8 µM (active) |
| CCOC(=O)[C@]12Cc3ccccc3[C@H]1N(C1CCCCC1)C(=O)c1cc(OC)ccc12 | inactive |
| COC1C(OC(=O)c2ccc(C)[nH]2)C(O)C(Oc2ccc3c(O)c(NC(=O)c4ccc(O)c(CC=C(C)C)c4)c(=O)oc3c2Cl)OC1(C)C (stereo not drawn) | 30.1 µM (active) |
| CC(C)C/C(=N/O)c1cn(C)c2ccccc12 | inactive |
| COC(=O)c1cn(C(=O)c2cccc3ccccc23)c2ccccc12 | inactive |
| O=[N+]([O-])c1ccc(N2CCOCC2)c2c1no[n+]2[O-] | 47.8 µM (active) |
| COC(=O)c1cn(Cc2ccc(F)cc2)c2ccccc12 | inactive |
| COC(=O)C1C2c3ccccc3C(c3ccccc32)C1(C)C(=O)OC (stereo not drawn) | inactive |

Biological target: Rap guanine nucleotide exchange factor 3 (Homo sapiens) (UniProt O95398)
Test: Confirmatory qHTS for agonist of cAMP-regulated guanine nucleotide exchange factor 3 (EPAC1) (AID 1645881); note: nearly all actives have a fitted effect of over 75% in size
Details: EPAC1 Rap1B BODIPY-GDP exchange fluorescence; series mostly up to 154 µM

| SMILES | Potency |
| --- | --- |
| O=C1NC(=O)N(c2cccc(Cl)c2)C(=O)/C1=C\c1ccc(Sc2nc3ccccc3[nH]2)o1 | inactive |
| CCOC(=O)[C@]12Cc3ccc(C)cc3[C@H]1N(C1CCCCC1)C(=O)c1cc(OC)ccc12 | inactive |
| O=C1Nc2ccccc2/C1=C/c1nc2ccccc2c(=O)n1-c1ccc(O)cc1 | inactive |
| CCOC(=O)[C@]12Cc3ccsc3[C@H]1N(Cc1ccccc1)C(=O)c1ccccc12 | inactive |
| CCOC(=O)[C@]12Cc3cc(N(C)C)ccc3[C@H]1N(Cc1ccccc1)C(=O)c1ccccc12 | inactive |
| CCCNC(=O)N1[C@H]2CC[C@@H]1C(C(=O)OC)=C(c1ccc(F)cc1OCc1ccccc1)C2 | inactive |
| COc1ccc(C(=O)C2CN(C)CC2c2ccc(Cl)cc2)cc1 (stereo not drawn) | inactive |
| COc1ccc(N2C(=O)NC(=O)/C(=C/c3ccc([N+](=O)[O-])s3)C2=O)cc1 | inactive |
| COc1ccc(C(SCC(NC(=O)OCc2ccccc2)C(=O)O)c2ccc(OC)cc2)cc1 (stereo not drawn) | inactive |
| CCOC(=O)[C@]12Cc3cc(Cl)ccc3[C@H]1N(C1CCCCC1)C(=O)c1ccccc12 | inactive |
| CCOC(=O)[C@]12Cc3cc(C)ccc3[C@H]1N(Cc1ccccc1)C(=O)c1ccccc12 | inactive |
| O=c1[nH]c(O)c(C=Nc2ccccc2Sc2ccccc2)c(=O)[nH]1 | inactive |
| CCOC(=O)c1cc(CC)sc1/N=C/c1c(O)[nH]c(=S)[nH]c1=O | 100 µM (active) |
| CCCCn1c(NS(=O)(=O)c2ccc(C)cc2)c(C(=O)OCC)c2nc3ccccc3nc21 | inactive |
| CCCCNC(=O)c1c(N)n(CCCOC)c2nc3ccccc3nc12 | inactive |
| CC[C@@H]1c2ccccc2[C@@H]2CC[C@H]1N2c1ccccc1 | inactive |
| Cc1cc(/C=C2\C(=O)NC(=O)N(c3ccc(Cl)cc3)C2=O)c(C)n1-c1sc2c(c1C#N)CCCC2 | inactive |
| CC1=C(O)C(=O)C=C2C1=CC=C1C2(C)CCC2(C)C3CC(C)(C(=O)O)CCC3(C)CCC12C (stereo not drawn) | inactive |
| CCc1nc2ccccc2c(=O)n1-c1ccccc1OC | inactive |
| CCOC(=O)[C@]12Cc3cc(C)ccc3[C@H]1N(C1CCCCC1)C(=O)c1ccccc12 | inactive |
| COc1ccc(-n2c(O)c(/C=C3\C=Nc4ccc(Br)cc43)c(=O)[nH]c2=O)c(OC)c1 | inactive |
| Nc1c(C(=O)Nc2ccc(Br)cc2F)sc2nc3c(cc12)N1CCC3CC1 | inactive |
| Cc1ccc(N2C(=O)NC(=O)/C(=C\C=C\c3ccco3)C2=O)cc1C | inactive |
| CCOC(=O)[C@]12Cc3ccccc3[C@H]1N(C1CCCCC1)C(=O)c1cc(OC)ccc12 | inactive |
| COC1C(OC(=O)c2ccc(C)[nH]2)C(O)C(Oc2ccc3c(O)c(NC(=O)c4ccc(O)c(CC=C(C)C)c4)c(=O)oc3c2Cl)OC1(C)C (stereo not drawn) | inactive |
| CC(C)C/C(=N/O)c1cn(C)c2ccccc12 | inactive |
| COC(=O)c1cn(C(=O)c2cccc3ccccc23)c2ccccc12 | inactive |
| O=[N+]([O-])c1ccc(N2CCOCC2)c2c1no[n+]2[O-] | inactive |
| COC(=O)c1cn(Cc2ccc(F)cc2)c2ccccc12 | inactive |
| COC(=O)C1C2c3ccccc3C(c3ccccc32)C1(C)C(=O)OC (stereo not drawn) | inactive |
